This is part of a sample that, as a whole, favours compounds with a hit. Of some 83,000 tested, about 20% had one in any assay.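 Single-concentration screen, 48 h exposure, 96-well plates. Endpoint: percent growth. Below 10 = active.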 Activity calls are given as the source filed them.
Assays:
Test in all cases: NCI-60 one-dose screen, 48 h (100 = growth as untreated, 0 = no growth, -100 = all killed)
Settings in all cases: 10 µM unless noted
K-562 leukemia = test system: K-562 leukemia
MALME-3M melanoma = test system: MALME-3M melanoma
MDA-MB-231 breast = test system: MDA-MB-231 breast
RXF 393 renal = test system: RXF 393 renal
SF-268 CNS = test system: SF-268 CNS
SF-295 CNS = test system: SF-295 CNS
SF-539 CNS = test system: SF-539 CNS
UACC-257 melanoma = test system: UACC-257 melanoma
M14 melanoma = test system: M14 melanoma
HCT-15 colon = test system: HCT-15 colon
HT29 colon = test system: HT29 colon
SNB-75 CNS = test system: SNB-75 CNS
SNB-19 CNS = test system: SNB-19 CNS
U251 CNS = test system: U251 CNS
PC-3 prostate = test system: PC-3 prostate
SK-MEL-5 melanoma = test system: SK-MEL-5 melanoma
UACC-62 melanoma = test system: UACC-62 melanoma
SK-MEL-28 melanoma = test system: SK-MEL-28 melanoma
SK-MEL-2 melanoma = test system: SK-MEL-2 melanoma
LOX IMVI melanoma = test system: LOX IMVI melanoma

Measured: growth

COc1ccc(/C=N/NC(=O)c2[nH]c3ccc(Br)cc3c2-c2ccccc2)o1
inactive: K-562 leukemia 12.1% | MALME-3M melanoma 51.5% | RXF 393 renal 50.9% | SF-268 CNS 38.6% | SF-295 CNS 16.6% | UACC-257 melanoma 54.1% | HCT-15 colon 10.7% | SNB-75 CNS 50.3% | SNB-19 CNS 30.8% | U251 CNS 19.5% | PC-3 prostate 22.6% | UACC-62 melanoma 43.7% | SK-MEL-28 melanoma 63.3%
active: MDA-MB-231 breast -5.34% | SF-539 CNS -17.4% | M14 melanoma -1.43% | HT29 colon -26.9% | SK-MEL-5 melanoma -29% | SK-MEL-2 melanoma -13%

C=C1CC[C@H]2[C@@](C)(CCC3OC(c4ccc(OCc5cn(C6CC(OC(C)=O)C(OC(C)=O)C(COC(C)=O)O6)nn5)cc4)OC[C@]32C)[C@@H]1/C=C/C1=CCOC1=O (stereo partly specified)
inactive: K-562 leukemia 38.8% | MALME-3M melanoma 58% | MDA-MB-231 breast 77.9% | RXF 393 renal 103% | SF-268 CNS 90.3% | SF-295 CNS 61% | SF-539 CNS 84.8% | UACC-257 melanoma 61.6% | M14 melanoma 93.9% | HCT-15 colon 77.2% | HT29 colon 84.1% | SNB-75 CNS 94.8% | SNB-19 CNS 88.3% | U251 CNS 92.9% | PC-3 prostate 62% | UACC-62 melanoma 70.5% | SK-MEL-28 melanoma 100% | SK-MEL-2 melanoma 100%
active: SK-MEL-5 melanoma 0.123%

COc1cc(/C=C/C(=O)c2ccc(C)cc2)ccc1Oc1nc(NCCO)nc(N2CCOCC2)n1
inactive: MALME-3M melanoma 71.6% | MDA-MB-231 breast 67.7% | RXF 393 renal 82.1% | SF-268 CNS 66.1% | SF-295 CNS 79.8% | SF-539 CNS 39.5% | UACC-257 melanoma 101% | HCT-15 colon 14.5% | HT29 colon 19.4% | SNB-75 CNS 93.7% | SNB-19 CNS 44% | U251 CNS 34.6% | PC-3 prostate 30.6% | SK-MEL-5 melanoma 43.7% | UACC-62 melanoma 53.4% | SK-MEL-28 melanoma 76.6% | SK-MEL-2 melanoma 99.9%
active: K-562 leukemia 6.48% | M14 melanoma -64.4%

N#Cc1ccc(/C=N/NC(=O)c2[nH]c3ccc(Br)cc3c2-c2ccccc2)s1
active: K-562 leukemia 8.83% | SF-539 CNS 2.47% | M14 melanoma 9% | HCT-15 colon 8.95% | HT29 colon 5.64% | SK-MEL-5 melanoma -40.9%
inactive: MALME-3M melanoma 50.1% | MDA-MB-231 breast 22.1% | RXF 393 renal 56% | SF-268 CNS 30% | SF-295 CNS 11.7% | UACC-257 melanoma 40.9% | SNB-75 CNS 49.7% | SNB-19 CNS 29.4% | U251 CNS 16.5% | PC-3 prostate 25% | UACC-62 melanoma 23.4% | SK-MEL-28 melanoma 58.4% | SK-MEL-2 melanoma 30.4%

N#Cc1c(-c2ccc(Cl)cc2)nc(SCc2ccc([N+](=O)[O-])cc2)nc1N1CCNCC1
active: K-562 leukemia -32.2% | MDA-MB-231 breast -77.7% | RXF 393 renal -4.17% | SF-539 CNS -23% | M14 melanoma -81% | HCT-15 colon 1.91% | HT29 colon -71.9% | U251 CNS -95.9% | PC-3 prostate -1.75% | LOX IMVI melanoma -61.7% | SK-MEL-28 melanoma 8.08% | SK-MEL-2 melanoma -2.3%
inactive: MALME-3M melanoma 48.4% | SF-268 CNS 35.3% | SF-295 CNS 78.9% | UACC-257 melanoma 43.5% | SNB-75 CNS 28.1% | SNB-19 CNS 51.8% | SK-MEL-5 melanoma 43.6%

Nc1c(C(=O)c2ccc(Br)cc2)oc2nc(-c3cnccn3)cc(-c3cccs3)c12
inactive: K-562 leukemia 92.7% | MALME-3M melanoma 102% | MDA-MB-231 breast 101% | RXF 393 renal 96.6% | SF-268 CNS 104% | SF-295 CNS 99.6% | SF-539 CNS 98.8% | UACC-257 melanoma 103% | M14 melanoma 98.9% | HCT-15 colon 97.7% | HT29 colon 111% | SNB-75 CNS 98.3% | SNB-19 CNS 97.1% | U251 CNS 92.1% | PC-3 prostate 96.3% | SK-MEL-5 melanoma 98% | UACC-62 melanoma 93.7% | SK-MEL-28 melanoma 107% | SK-MEL-2 melanoma 113%

COc1ccc(NC(=O)c2sc3nc(-c4cnccn4)cc(-c4cccs4)c3c2N)cc1
active: SF-539 CNS -14.2%
inactive: K-562 leukemia 54.5% | MALME-3M melanoma 86.5% | MDA-MB-231 breast 79.7% | RXF 393 renal 31.7% | SF-268 CNS 81% | SF-295 CNS 84% | UACC-257 melanoma 85.1% | M14 melanoma 81.2% | HCT-15 colon 66.5% | HT29 colon 20.8% | SNB-75 CNS 67.1% | SNB-19 CNS 93.6% | U251 CNS 55.5% | PC-3 prostate 82.7% | SK-MEL-5 melanoma 59.4% | LOX IMVI melanoma 18.4% | SK-MEL-28 melanoma 84.3% | SK-MEL-2 melanoma 86.6%

COc1ccc(-c2nn3c(-c4ccccc4F)nnc3s2)cc1
inactive: K-562 leukemia 18.7% | MALME-3M melanoma 66.1% | MDA-MB-231 breast 41.1% | RXF 393 renal 68.4% | SF-268 CNS 74.2% | SF-295 CNS 58.5% | SF-539 CNS 59.3% | UACC-257 melanoma 86.4% | M14 melanoma 34.8% | HCT-15 colon 31.5% | HT29 colon 39.3% | SNB-75 CNS 66.3% | SNB-19 CNS 73.2% | U251 CNS 55.7% | PC-3 prostate 83.1% | SK-MEL-5 melanoma 64.4% | LOX IMVI melanoma 60.3% | SK-MEL-28 melanoma 59.4% | SK-MEL-2 melanoma 30.5%

COc1ccc(-c2csc(N/N=C/c3c(-c4ccc(S(C)(=O)=O)cc4)nc4ccccn34)n2)cc1
inactive: K-562 leukemia 98.5% | MALME-3M melanoma 118% | MDA-MB-231 breast 107% | RXF 393 renal 114% | SF-268 CNS 110% | SF-295 CNS 106% | SF-539 CNS 107% | UACC-257 melanoma 112% | M14 melanoma 106% | HCT-15 colon 101% | HT29 colon 115% | SNB-75 CNS 110% | SNB-19 CNS 106% | U251 CNS 106% | PC-3 prostate 105% | SK-MEL-5 melanoma 96.5% | LOX IMVI melanoma 126% | SK-MEL-28 melanoma 107% | SK-MEL-2 melanoma 114%

COC(=O)C(Cc1ccccc1)NS(=O)(=O)/N=C1\NC(=O)NC1=C(Cl)Cl (stereo unspecified)
inactive: K-562 leukemia 91.8% | MALME-3M melanoma 94.8% | MDA-MB-231 breast 101% | RXF 393 renal 119% | SF-268 CNS 82.9% | SF-295 CNS 99.5% | SF-539 CNS 54% | UACC-257 melanoma 91% | M14 melanoma 92.9% | HCT-15 colon 99.5% | HT29 colon 127% | SNB-75 CNS 106% | SNB-19 CNS 94.2% | U251 CNS 106% | PC-3 prostate 90% | SK-MEL-5 melanoma 98.1% | UACC-62 melanoma 78.8% | SK-MEL-28 melanoma 102% | SK-MEL-2 melanoma 60.3%

CC1=C(C)C(=O)C(Nc2cccc(C(F)(F)F)c2)=C(Cl)C1=O
inactive: MALME-3M melanoma 94.4% | MDA-MB-231 breast 19% | RXF 393 renal 97.8% | SF-268 CNS 94.3% | SF-295 CNS 96.2% | SF-539 CNS 93.4% | UACC-257 melanoma 78.5% | M14 melanoma 85.2% | HCT-15 colon 65.7% | HT29 colon 103% | SNB-75 CNS 66.5% | SNB-19 CNS 92.4% | U251 CNS 79% | PC-3 prostate 64.4% | UACC-62 melanoma 80.2% | SK-MEL-28 melanoma 98.3% | SK-MEL-2 melanoma 85.8%
active: K-562 leukemia 3.78%

Cc1ccc2ccc3ccc(C)nc3c2n1.Cc1ccc2ccc3ccc(C)nc3c2n1.Oc1c(Cl)cc(Cl)c2ccc(CN3CCCCC3)nc12.[Ru]
active: MALME-3M melanoma -85.1% | MDA-MB-231 breast -84% | RXF 393 renal -84.1% | SF-268 CNS -54.8% | SF-295 CNS -84.2% | SF-539 CNS -88.2% | UACC-257 melanoma -69.4% | M14 melanoma -94.1% | HCT-15 colon -81.3% | HT29 colon -61.7% | SNB-75 CNS -71% | SNB-19 CNS -86.4% | U251 CNS -54.5% | PC-3 prostate -82.6% | SK-MEL-5 melanoma -97.9% | UACC-62 melanoma -74% | LOX IMVI melanoma -91.2% | SK-MEL-28 melanoma -89.9% | SK-MEL-2 melanoma -83.1%

COc1cc(/C=C/C(=O)c2ccccc2)ccc1Oc1nc(NCCO)nc(N2CCOCC2)n1
inactive: K-562 leukemia 22.9% | MALME-3M melanoma 93.7% | MDA-MB-231 breast 97.1% | RXF 393 renal 105% | SF-268 CNS 103% | SF-295 CNS 99.7% | SF-539 CNS 94.2% | UACC-257 melanoma 95.4% | M14 melanoma 99.3% | HCT-15 colon 90.9% | HT29 colon 105% | SNB-75 CNS 99.8% | SNB-19 CNS 97.8% | U251 CNS 88.4% | PC-3 prostate 84.9% | SK-MEL-5 melanoma 99.3% | SK-MEL-28 melanoma 107% | SK-MEL-2 melanoma 103%

COc1cccc(COc2ccc(/C=C3/C(=O)Nc4cc(Cl)ccc43)cc2)c1
inactive: MALME-3M melanoma 96.7% | MDA-MB-231 breast 78.2% | RXF 393 renal 88.7% | SF-268 CNS 99.5% | SF-295 CNS 103% | SF-539 CNS 93% | UACC-257 melanoma 104% | M14 melanoma 104% | HCT-15 colon 99.6% | HT29 colon 93.8% | SNB-75 CNS 84.2% | SNB-19 CNS 97.5% | U251 CNS 98.9% | PC-3 prostate 84.5% | SK-MEL-5 melanoma 93% | UACC-62 melanoma 86.7% | LOX IMVI melanoma 97.9% | SK-MEL-28 melanoma 102% | SK-MEL-2 melanoma 107%

CCN1CCN(S(=O)(=O)c2oc(-c3ccc(Cl)cc3)nc2C#N)CC1
active: MALME-3M melanoma -53.6% | RXF 393 renal -60.2% | M14 melanoma -50.6% | HCT-15 colon -35.5% | HT29 colon 2.82% | LOX IMVI melanoma -89.2%
inactive: MDA-MB-231 breast 26.7% | SF-268 CNS 112% | SF-295 CNS 108% | SF-539 CNS 53.1% | UACC-257 melanoma 89.9% | SNB-75 CNS 87.5% | SNB-19 CNS 95.8% | U251 CNS 96.6% | PC-3 prostate 87.4% | SK-MEL-5 melanoma 95.2% | UACC-62 melanoma 88.7% | SK-MEL-28 melanoma 53.5% | SK-MEL-2 melanoma 104%

O=C1NC(=C(Cl)Cl)/C(=N/S(=O)(=O)N2CCCCC2CC2(C(F)(F)F)N=N2)N1 (stereo unspecified)
inactive: SF-268 CNS 49.3% | SF-295 CNS 99.3% | UACC-257 melanoma 82.6% | M14 melanoma 24.4% | SNB-75 CNS 101% | SNB-19 CNS 40.8% | PC-3 prostate 60.5% | SK-MEL-5 melanoma 95.3%
active: K-562 leukemia 2.72% | MALME-3M melanoma -71% | MDA-MB-231 breast -21.4% | RXF 393 renal -28.8% | SF-539 CNS -22% | HCT-15 colon -67.3% | HT29 colon -25.7% | U251 CNS -1.13% | SK-MEL-28 melanoma 7.84% | SK-MEL-2 melanoma -4.45%

— PubChem BioAssay (NCI)
